Data published in the supplement of paper PMC7411640.
Counter-ions that a name gives are not always drawn.

The molecules below were run on MDA-MB-468 (assay: phospho-S6 immunofluorescence (DAPI-normalised), per-plate z-score; higher = higher phospho-S6 signal (less pathway suppression)). Conditions: co-treatment: lapatinib 1 uM; 24 h.
Description: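 GPCR-targeted compound library (MedChemExpress HY-L006) tested on MDA-MB-468 PTEN-null TNBC cells in 384-well plates at 0.1, 1 or 10 uM, combined with vehicle, GDC0941 450 nM or lapatinib 1 uM, for 24 h. Phospho-S6 (S240/244) immunofluorescence normalised to DAPI and expressed as a per-plate z-score; values are the mean of biological triplicates.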
With CSc1ccc2c(c1)N(CCC1CCCCN1C)c1ccccc1S2 (stereo not drawn) [Thioridazine (hydrochloride)] (compound 10 µM) the “phospho-S6 immunofluorescence (z-score)” value was -8.27.
In the case of Cc1c(Cc2ccc3ccccc3n2)c2cc(F)ccc2n1CC(=O)O (compound 10 µM), the “phospho-S6 immunofluorescence (z-score)” value is reported as 0.39.
In the case of CCCCc1nc(Cl)c(CO)n1Cc1ccc(-c2ccccc2-c2nnn[nH]2)cc1 [Losartan (potassium)] (compound 10 µM), the “phospho-S6 immunofluorescence (z-score)” value is reported as 0.83.
With O=C(COc1ccc(C(=O)c2ccccc2)cc1)NC1CCN(Cc2ccccc2)CC1 [AdipoRon] (compound 10 µM) the “phospho-S6 immunofluorescence (z-score)” value was -4.87.
In the case of COc1ccc2ccc(=O)oc2c1CC=C(C)C [Osthole] (compound 10 µM), the “phospho-S6 immunofluorescence (z-score)” value is reported as 0.19.
With CCOC(=O)N[C@@H]1CC[C@@H]2[C@@H](C1)C[C@H]1C(=O)O[C@H](C)[C@H]1[C@H]2/C=C/c1ccc(-c2cccc(F)c2)cn1 [Vorapaxar] (compound 10 µM) the “phospho-S6 immunofluorescence (z-score)” value was -11.6.
COc1ccc(C2CC(c3ccccc3)=NN2c2ccc(S(N)(=O)=O)cc2)cc1 (stereo not drawn) (compound 10 µM) was tested, and the “phospho-S6 immunofluorescence (z-score)” value was -0.2.
With CCCN(CCc1cccs1)C1CCc2c(O)cccc2C1 (racemic) [rac-Rotigotine (Hydrochloride)] (compound 10 µM) the “phospho-S6 immunofluorescence (z-score)” value was 0.67.
With Cc1cc(NC(=O)Nc2ccc(N(C)C)cc2)c2cc(F)cc(F)c2n1 (compound 10 µM) the “phospho-S6 immunofluorescence (z-score)” value was -0.1.

Same assay, conditions: co-treatment: vehicle; 24 h
For CCCc1nc2c(C)cc(-c3nc4ccccc4n3C)cc2n1Cc1ccc(-c2ccccc2C(=O)O)cc1 [Telmisartan] (compound 10 µM), the “phospho-S6 immunofluorescence (z-score)” value was 0.35.
CC1CCN(CC[C@H]2CCCN2S(=O)(=O)c2cccc(O)c2)CC1 (compound 10 µM) was tested, and the “phospho-S6 immunofluorescence (z-score)” value was 0.48.
COc1ccc2[nH]cc(CCNC(C)=O)c2c1 [Melatonin] (compound 10 µM) was tested, and the “phospho-S6 immunofluorescence (z-score)” value was -0.21.
CC(=O)Oc1cc2c(s1)CCN(C(C(=O)C1CC1)c1ccccc1F)C2 (stereo not drawn) [Prasugrel] (compound 10 µM) was tested, and the “phospho-S6 immunofluorescence (z-score)” value was -0.48.
With CCn1c(=O)c2c(nc(/C=C/c3ccc(OC)c(OC)c3)n2C)n(CC)c1=O [Istradefylline] (compound 10 µM) the “phospho-S6 immunofluorescence (z-score)” value was -0.74.
For CC(C)NCC(O)COc1ccc(CCOCC2CC2)cc1 (stereo not drawn) [Betaxolol (hydrochloride)] (compound 10 µM), the “phospho-S6 immunofluorescence (z-score)” value was 0.74.
In the case of CC[C@@H]1C(=O)OC[C@@H]1Cc1cncn1C [Pilocarpine (Hydrochloride)] (compound 10 µM), the “phospho-S6 immunofluorescence (z-score)” value is reported as -0.68.
In the case of CC(=O)OCC(=O)[C@@]12N=C(C)O[C@@H]1C[C@H]1[C@@H]3CCC4=CC(=O)C=C[C@]4(C)[C@H]3[C@@H](O)C[C@@]12C [Deflazacort] (compound 10 µM), the “phospho-S6 immunofluorescence (z-score)” value is reported as -0.08.
With CC1(C)O[C@@H]2[C@@H](CO[C@@]3(COS(N)(=O)=O)OC(C)(C)O[C@@H]23)O1 [Topiramate] (compound 10 µM) the “phospho-S6 immunofluorescence (z-score)” value was -0.31.
For O=C(Nc1cccc(Cl)c1)c1ccccn1 (compound 10 µM), the “phospho-S6 immunofluorescence (z-score)” value was -0.86.
With CN1CCN(C2=Nc3cc(Cl)ccc3Nc3ccccc32)CC1 [Clozapine] (compound 10 µM) the “phospho-S6 immunofluorescence (z-score)” value was -0.32.
With CCOC(=O)c1ccc(-n2cc(Cc3cnc(OCC)nc3)c(=O)nc2SCc2ccc(F)cc2)cc1 (compound 10 µM) the “phospho-S6 immunofluorescence (z-score)” value was -4.85.
In the case of O=C(c1ccc(F)cc1)N1CCC[C@H](c2nc(-c3ccc(F)cc3)no2)C1 (compound 10 µM), the “phospho-S6 immunofluorescence (z-score)” value is reported as -2.93.
For NC1=NCC2c3ccccc3Cc3ccccc3N12 (stereo not drawn) [Epinastine] (compound 10 µM), the “phospho-S6 immunofluorescence (z-score)” value was 0.35.
For C=CCN1CCCC1CNC(=O)c1cc(S(N)(=O)=O)cc(OC)c1OC (stereo not drawn) [Veralipride] (compound 10 µM), the “phospho-S6 immunofluorescence (z-score)” value was 0.08.
With CCCN(CCC)CCc1cccc2c1CC(=O)N2 [Ropinirole (hydrochloride)] (compound 10 µM) the “phospho-S6 immunofluorescence (z-score)” value was 1.01.
With O=C(Nc1cccc2c(=O)cc(-c3nnn[nH]3)oc12)c1ccc(OCCCCc2ccccc2)cc1 [Pranlukast (hemihydrate)] (compound 10 µM) the “phospho-S6 immunofluorescence (z-score)” value was 0.31.
With COc1nc(C)cnc1NS(=O)(=O)c1cccnc1-c1ccc(-c2nnco2)cc1 [Zibotentan] (compound 10 µM) the “phospho-S6 immunofluorescence (z-score)” value was -2.06.
Clc1ccc2nsnc2c1NC1=NCCN1 [Tizanidine (hydrochloride)] (compound 10 µM) was tested, and the “phospho-S6 immunofluorescence (z-score)” value was 0.54.
CN1[C@@H]2CC[C@H]1C[C@@H](OC(=O)c1c[nH]c3ccccc13)C2 [Tropisetron (Hydrochloride)] (compound 10 µM) was tested, and the “phospho-S6 immunofluorescence (z-score)” value was -0.04.
For O=C(NC(Cc1cc(=O)[nH]c2ccccc12)C(=O)O)c1ccc(Cl)cc1 (stereo not drawn) [Rebamipide] (compound 10 µM), the “phospho-S6 immunofluorescence (z-score)” value was 0.16.
In the case of CNS(=O)(=O)Cc1ccc2[nH]cc(CCN(C)C)c2c1 [Sumatriptan (succinate)] (compound 10 µM), the “phospho-S6 immunofluorescence (z-score)” value is reported as 0.55.
In the case of COc1ccccc1Oc1c(NS(=O)(=O)c2ccc(C)cn2)nc(-c2ccncc2)nc1OC [Avosentan] (compound 10 µM), the “phospho-S6 immunofluorescence (z-score)” value is reported as -0.65.
With COc1cccc(CCc2ccccc2OCC(CN(C)C)OC(=O)CCC(=O)O)c1 (stereo not drawn) [Sarpogrelate (hydrochloride)] (compound 10 µM) the “phospho-S6 immunofluorescence (z-score)” value was -0.15.
In the case of O=C(CCCN1CCC(O)(c2ccc(Cl)cc2)CC1)c1ccc(F)cc1 [Haloperidol] (compound 10 µM), the “phospho-S6 immunofluorescence (z-score)” value is reported as 0.93.
With CCOc1cc(N)c(Cl)cc1C(=O)NCC1CN(Cc2ccc(F)cc2)CCO1 (stereo not drawn) [Mosapride (citrate)] (compound 10 µM) the “phospho-S6 immunofluorescence (z-score)” value was 0.79.
With CC(C)(Cc1ccc2ccccc2c1)NC[C@@H](O)COc1cccc(Cl)c1C#N [NPS-2143 (hydrochloride)] (compound 10 µM) the “phospho-S6 immunofluorescence (z-score)” value was -9.7.
CN(C)[C@@H]1CCc2[nH]c3ccc(NC(=O)c4ccc(F)cc4)cc3c2C1 (compound 10 µM) was tested, and the “phospho-S6 immunofluorescence (z-score)” value was -0.54.
With NCCc1c[nH]cn1 [Histamine] (compound 10 µM) the “phospho-S6 immunofluorescence (z-score)” value was 0.58.
With CCCCC[C@H](O)/C=C/[C@H]1[C@H](O)CC(=O)[C@@H]1CCCCCCC(=O)O [Prostaglandin E1] (compound 10 µM) the “phospho-S6 immunofluorescence (z-score)” value was -0.27.
With CSc1ccc2c(c1)N(CCC1CCCCN1C)c1ccccc1S2 (stereo not drawn) [Thioridazine (hydrochloride)] (compound 10 µM) the “phospho-S6 immunofluorescence (z-score)” value was -7.88.
For Cc1c(Cc2ccc3ccccc3n2)c2cc(F)ccc2n1CC(=O)O (compound 10 µM), the “phospho-S6 immunofluorescence (z-score)” value was 0.58.
For CCCCc1nc(Cl)c(CO)n1Cc1ccc(-c2ccccc2-c2nnn[nH]2)cc1 [Losartan (potassium)] (compound 10 µM), the “phospho-S6 immunofluorescence (z-score)” value was 0.81.
For O=C(COc1ccc(C(=O)c2ccccc2)cc1)NC1CCN(Cc2ccccc2)CC1 [AdipoRon] (compound 10 µM), the “phospho-S6 immunofluorescence (z-score)” value was -1.92.
In the case of COc1ccc2ccc(=O)oc2c1CC=C(C)C [Osthole] (compound 10 µM), the “phospho-S6 immunofluorescence (z-score)” value is reported as 0.23.
For CCOC(=O)N[C@@H]1CC[C@@H]2[C@@H](C1)C[C@H]1C(=O)O[C@H](C)[C@H]1[C@H]2/C=C/c1ccc(-c2cccc(F)c2)cn1 [Vorapaxar] (compound 10 µM), the “phospho-S6 immunofluorescence (z-score)” value was -9.84.
With COc1ccc(C2CC(c3ccccc3)=NN2c2ccc(S(N)(=O)=O)cc2)cc1 (stereo not drawn) (compound 10 µM) the “phospho-S6 immunofluorescence (z-score)” value was -6.71.
For CCCN(CCc1cccs1)C1CCc2c(O)cccc2C1 (racemic) [rac-Rotigotine (Hydrochloride)] (compound 10 µM), the “phospho-S6 immunofluorescence (z-score)” value was -0.11.
For Cc1cc(NC(=O)Nc2ccc(N(C)C)cc2)c2cc(F)cc(F)c2n1 (compound 10 µM), the “phospho-S6 immunofluorescence (z-score)” value was -2.06.
